For assay [1], the target named is Luciferin 4-monooxygenase (Photinus pyralis) (UniProt P08659). Nature of the assay: Biochemical firefly luciferase enzyme assay for NPC (AID 624030).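 Further: purified P. pyralis luciferase at 10 nM with luciferin and ATP substrate; series mostly up to about 59 µM; nearly all actives have a fitted effect of over 70% in size.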 In short, it runs like this: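 Counter-screen for direct inhibition of the luciferase enzyme by approved-drug library compounds, run at 10 nM enzyme in 50 mM Tris acetate (final). Luminescence was read within 5 min of enzyme-buffer addition and normalized to PTC124 versus DMSO (0%).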

A short description of assay [2]: S16 Schwann cell viability assay (CellTiter-Glo assay) (AID 624031). Further: nearly all actives have a fitted effect of over 70% in size. Further: potency means the concentration at half of the fitted maximal effect. In short, it runs like this: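 This viability control uses native rat S16 Schwann cells grown in DMEM plus 10% FBS. After a 24 h compound treatment at 37 °C, CellTiter-Glo luminescence reports ATP content, scaled against DMSO-treated and cell-free wells.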
The nature of assay [3]: S16 Schwann cell PMP22 intronic element firefly luciferase assay (AID 624032). Further: nearly all actives have a fitted effect of over 30% in size. Further: potency means the concentration at half of the fitted maximal effect. The gist of the method:
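Rat S16 Schwann cells stably carrying a PMP22 intronic element-driven Fluc reporter were seeded overnight, then exposed to compounds for 24 h at 37 °C. Luminescence was normalized to PTC124 (positive control) and DMSO (0% activity).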

Assay [4] in a line: S16 Schwann cell PMP22 intronic element beta-lactamase assay (AID 624044; calls by dose curve; further: nearly all actives have a fitted effect of over 15% in size; further: potency means the concentration at half of the fitted maximal effect). In short, it runs like this: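 Rat S16 Schwann cells with beta-Lac driven by a PMP22 intronic element, compound-treated 24 h at 37 °C. LiveBLAzer FRET B/G read: 460 nm normalized to potassium clavulanate vs DMSO; 535 nm FRET as viability; concentration-effect curves classified.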
Assay [5] concerns the target Glutaminase kidney isoform, mitochondrial (Homo sapiens) (UniProt O94925). Nature of the assay: qHTS for Inhibitors of Glutaminase (GLS): LOPAC Validation (AID 624146).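 Further: glutamate product detected by oxidase and peroxidase coupled Amplex red fluorescence gain; series mostly up to about 46 µM; nearly all actives have a fitted effect of over 60% in size.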 In short, it runs like this: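 hKGA; 45 mM KH2PO4 pH 8.2 + 0.02% Tween-20; cpd via pin tool; 1 mM Gln soln; GluOx/HRP/Amplex Red; RT 30 min; fluor. t0 & final.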
In general terms: Quantitative high-throughput screening tests each substance at several concentrations.

Assay [6] in a line: qHTS of Trypanosoma Brucei Inhibitors: LOPAC Validation (AID 624147). In short, it runs like this: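 Screened from lowest to highest concentration, compounds were pinned into TbPYK/substrate mixtures, and ADP (130 uM final) was added. Plates sat at room temperature for 45 min prior to Kinase-Glo Plus detection by luminescence.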
Assay [7] concerns the target Glucagon-like peptide 1 receptor (Homo sapiens) (UniProt P43220). Nature of the assay: qHTS of GLP-1 Receptor Agonists: LOPAC Validation (AID 624148).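 Further: higher luminescence signal means agonism.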 In short, it runs like this:
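HEK293 cells stably co-expressing a cAMP-responsive luciferase reporter and a hypersensitive GLP-1R were plated 12 h at 37 °C and exposed to compounds for 4-6 hr at 37 °C, 5% CO2. Luminescence was read 12 min after adding detection reagent.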

Assay [8] is described as follows: qHTS of Nrf2 Activators: LOPAC Validation (AID 624149). The gist of the method:
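Luminescence read-out of ARE-luciferase activation: AREc32_Fluc cells treated with compounds for 24 hr at 37 deg C, then lysed with Steady-Glo for 30 min at room temperature before reading.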

Assay [9] can be described thus: HTS Assay for Allosteric Antagonists of the Human D2 Dopamine Receptor: Hit Validation in HTRF (AID 624455).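 Further: stable D1 dopamine receptor cell line scored for blocking the D1 response.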 The gist of the method:
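First, antagonism was screened by calcium flux in a force-coupled, inducible Hek293 Trex D2 line challenged with EC80 dopamine. Hits then went into an HTRF assay in cells stably expressing D1, testing inhibition of the D1 response.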
(In TR-FRET formats the signal depends on donor and acceptor labels being close together.)

A short description of assay [10]: qHTS assay for small molecule agonists of the antioxidant response element (ARE) signaling pathway (AID 651741; active means well fitted activation curve with a large enough effect in the signal ratio; the % refers to the signal ratio; further: potency means the concentration at half of the fitted maximal effect). The gist of the method:
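Compounds in DMSO are pinned onto HepG2 ARE-bla cells (2,000/well) that were preincubated 5 h; plates stay 16 h at 37 C, then beta-lactamase activity is detected with LiveBLAzer B/G substrate by fluorescence.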

Several values for one entry are separate records, joined by “and”; a condition that tells them apart may be missing. Equal entries are not always repeated. Results filed as inconclusive are left out. Activity calls are given as the source filed them. Unless noted, the call rests on the fitted dose curve; in most records, active means well fitted curve in the direction sought with a large enough effect; inconclusive means small, poorly fitted or top-dose-only effect, or another doubt; inactive means no such curve, though single readings can be large; an effect the other way counts as inactive or inconclusive.

Chain of Luciferin 4-monooxygenase (Photinus pyralis) (P08659 whole entry, looked up): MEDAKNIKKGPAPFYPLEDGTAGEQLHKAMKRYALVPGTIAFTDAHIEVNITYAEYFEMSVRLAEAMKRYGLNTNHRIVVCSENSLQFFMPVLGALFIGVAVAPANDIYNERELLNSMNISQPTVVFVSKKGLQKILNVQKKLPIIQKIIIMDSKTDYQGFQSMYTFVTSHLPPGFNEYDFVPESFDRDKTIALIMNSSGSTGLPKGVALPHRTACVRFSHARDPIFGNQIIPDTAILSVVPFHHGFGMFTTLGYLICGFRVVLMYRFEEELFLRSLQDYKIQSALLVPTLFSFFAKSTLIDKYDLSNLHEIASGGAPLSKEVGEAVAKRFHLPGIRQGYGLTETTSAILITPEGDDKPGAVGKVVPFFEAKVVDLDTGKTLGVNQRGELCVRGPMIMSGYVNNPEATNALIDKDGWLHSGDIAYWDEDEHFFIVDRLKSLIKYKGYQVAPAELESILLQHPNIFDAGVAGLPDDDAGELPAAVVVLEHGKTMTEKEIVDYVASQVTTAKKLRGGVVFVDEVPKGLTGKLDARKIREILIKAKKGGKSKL
Chain of Glucagon-like peptide 1 receptor (Homo sapiens) (P43220 whole entry, looked up): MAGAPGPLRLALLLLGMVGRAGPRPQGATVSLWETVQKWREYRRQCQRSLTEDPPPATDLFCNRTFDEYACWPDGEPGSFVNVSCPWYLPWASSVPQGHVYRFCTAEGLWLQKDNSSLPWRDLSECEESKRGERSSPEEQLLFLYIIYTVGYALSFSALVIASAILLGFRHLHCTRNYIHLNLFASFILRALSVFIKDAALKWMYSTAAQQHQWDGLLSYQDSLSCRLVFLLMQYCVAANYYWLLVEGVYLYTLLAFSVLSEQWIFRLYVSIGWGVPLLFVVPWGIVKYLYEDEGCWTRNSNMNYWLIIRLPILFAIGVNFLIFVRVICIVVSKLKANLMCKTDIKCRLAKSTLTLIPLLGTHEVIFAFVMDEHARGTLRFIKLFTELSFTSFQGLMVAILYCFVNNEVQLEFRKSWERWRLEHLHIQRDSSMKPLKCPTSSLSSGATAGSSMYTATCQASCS
Chain of Glutaminase kidney isoform, mitochondrial (Homo sapiens) (O94925 whole entry, looked up, canonical isoform): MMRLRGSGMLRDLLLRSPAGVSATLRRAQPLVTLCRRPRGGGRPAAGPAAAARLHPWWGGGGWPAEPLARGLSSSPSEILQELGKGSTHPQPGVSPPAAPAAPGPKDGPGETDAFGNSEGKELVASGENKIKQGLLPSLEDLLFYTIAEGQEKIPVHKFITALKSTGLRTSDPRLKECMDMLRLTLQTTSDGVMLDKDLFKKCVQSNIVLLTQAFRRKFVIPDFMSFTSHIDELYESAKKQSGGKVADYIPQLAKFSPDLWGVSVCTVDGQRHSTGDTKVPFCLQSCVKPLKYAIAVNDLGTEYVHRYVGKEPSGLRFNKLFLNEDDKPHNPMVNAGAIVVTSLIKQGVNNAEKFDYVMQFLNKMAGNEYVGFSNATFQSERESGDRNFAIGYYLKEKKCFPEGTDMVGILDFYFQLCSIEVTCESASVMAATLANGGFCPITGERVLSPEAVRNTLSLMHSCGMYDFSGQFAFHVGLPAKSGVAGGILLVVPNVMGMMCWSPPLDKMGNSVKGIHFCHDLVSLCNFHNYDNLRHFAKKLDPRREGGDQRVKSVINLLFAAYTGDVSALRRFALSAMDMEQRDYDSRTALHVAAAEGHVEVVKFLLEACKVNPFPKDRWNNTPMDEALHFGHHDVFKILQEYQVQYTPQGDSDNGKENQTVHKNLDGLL

`CCOC(=O)[C@H](CCc1ccccc1)N[C@@H](C)C(=O)N1[C@H](C(=O)O)C[C@H]2CCCC[C@@H]21`: the Potency entry in [1], in assay [2], in assay [3] and in [4] was “inactive” throughout. Further, the result in assay [5], in assay [6], in assay [7], in [8] and in assay [9] was inactive.

As for `c1ccc(CC2=NCCN2)cc1`, the Potency result in [1], in [2] and in assay [4] was “inactive” in each case.

For the compound `CCCCCCCCCCCCSCCOCCO`, the Potency result in assay [1], in assay [2] and in [4] was “inactive” in each case.

For the compound `CN(C)CCC[C@@]1(c2ccc(F)cc2)OCc2cc(C#N)ccc21`, the Potency entry in assay [1] and in [3] was “inactive” each time.

For the compound `CCOC(=O)Nc1ccc2c(c1)N(C(=O)CCN1CCOCC1)c1ccccc1S2`, the Potency result in assay [1], in assay [2] and in [4] was “inactive” in each case.

As for `CNCCCCOc1ccccc1Cc1ccccc1`, the Potency result in [1] and in assay [4] was “inactive” each time. Also, the Potency in assay [2] is 28.7 µM (active).

With `CN1CCC(OC(c2ccccc2)c2ccccc2)CC1`, the Potency result in [1], in assay [2], in assay [3] and in assay [4] was “inactive” throughout.

On to `Oc1ccccc1C=NCc1ccccc1`, for which the Potency entry in assay [1] and in assay [3] was “inactive” each time.

Regarding `CCCCN=C(N)N=C(N)N`, the Potency result in assay [1], in assay [2], in assay [3] and in assay [4] was “inactive” in each case.

Take `C=CCN1CCc2nc(N)sc2CC1`: the Potency entry in assay [1] and in assay [3] was “inactive” each time.

Turning to `COc1cc([C@H]2Oc3cc([C@H]4Oc5cc(O)cc(O)c5C(=O)[C@@H]4O)ccc3O[C@@H]2CO)ccc1O`, the Potency entry in assay [1], in assay [2] and in assay [4] was “inactive” each time.

With `CC(C)(C)NC[C@H](O)COc1nsnc1N1CCOCC1`, the Potency entry in assay [1], in assay [2] and in [3] was “inactive” throughout. The outcome in assay [5], in assay [6], in [7], in assay [8] and in assay [9] was inactive.

Regarding `Cl/C(=C\n1cncn1)c1ccc(Cl)cc1Cl`, the Potency result in assay [1] and in [3] was “inactive” in each case.

In the case of `C/C=C/c1ccc(O)c(OC)c1`, the Potency entry in assay [1], in assay [2] and in assay [3] was “inactive” throughout. Also, the Potency in [10] is 30.6 µM (active) and 42.2 µM (active).

Regarding `C#C[C@]1(O)CC[C@H]2[C@@H]3CCC4=Cc5oncc5C[C@]4(C)[C@H]3CC[C@@]21C`, the Potency entry in assay [1], in assay [2] and in assay [4] was “inactive” in each case.

On to `O=c1[nH]c(=O)n([C@H]2C[C@H](O)[C@@H](CO)O2)cc1F`, for which the Potency result in assay [1] and in [2] was “inactive” in each case. Besides, in assay [4], the Potency was 0.0056 µM (active).

Turning to `COc1ccc(C(Cl)=C(c2ccc(OC)cc2)c2ccc(OC)cc2)cc1`, the Potency entry in assay [1] and in assay [3] was “inactive” in each case.

`NC(=O)c1ccccc1O`: the Potency result in assay [1], in assay [2], in assay [3] and in assay [10] was “inactive” throughout.

As for `CCCCCCCCCCCCCCCC(=O)O`, the Potency result in assay [1], in assay [2], in [4] and in [10] was “inactive” in each case.

As to `Cc1ncc(CO)c(C=O)c1O`, the Potency entry in [1] and in assay [3] was “inactive” in each case.

Take `CN(C)CCOC(c1ccc(Cl)cc1)c1ccccn1` (centres undefined): the Potency result in assay [1] and in [3] was “inactive” each time.

As for `CCCCCCCCCCCCCC(=O)OC(C)C`, the Potency entry in assay [1], in assay [2], in assay [3] and in assay [10] was “inactive” each time.

With `Nc1nc(-c2ccccc2)c(Br)c(=O)[nH]1`, the Potency result in [1], in assay [2], in assay [3] and in [4] was “inactive” in each case.

For the compound `CC[C@H](c1ccc(O)cc1)[C@@H](CC)c1ccc(O)cc1`, the Potency result in [1], in assay [2] and in assay [4] was “inactive” in each case.

For `CCCCCCCCOc1ccc(C(=O)c2ccccc2)c(O)c1`, the Potency entry in assay [1], in assay [2] and in assay [10] was “inactive” each time.

Regarding `COC(=O)C(c1ccccc1Cl)N1CCc2sccc2C1` (centres undefined), the Potency result in [1] and in [3] was “inactive” each time.

`O[C@@H](c1cc(C(F)(F)F)nc2c(C(F)(F)F)cccc12)[C@H]1CCCCN1`: the Potency entry in assay [1] was “inactive”. In addition, the Potency in assay [3] is 36.1 µM (active).

On to `CCCCNC(=O)NS(=O)(=O)c1ccc(N)cc1`, for which the Potency result in assay [1] and in assay [3] was “inactive” in each case.

Consider `CN1CCN(c2cc3c(cc2F)c(=O)c(C(=O)O)cn3-c2ccc(F)cc2)CC1`, for which the Potency entry in assay [1] and in assay [3] was “inactive” throughout.

As to `FC(F)(F)C(F)(F)C(F)(F)C(F)(F)C(F)(F)C(F)(F)C(F)(F)C(F)(F)Br`, the Potency entry in assay [1], in assay [3] and in [4] was “inactive” in each case.

For `CCC1Nc2cc(Cl)c(S(N)(=O)=O)cc2S(=O)(=O)N1` (centres undefined), the Potency entry in assay [1] and in [3] was “inactive” in each case.

With `O=C(c1ccc(F)cc1)C1CCN(CCn2c(=S)[nH]c3ccccc3c2=O)CC1`, the Potency entry in [1], in assay [3] and in assay [4] was “inactive” each time.

In the case of `C#C[C@]1(OC(C)=O)CC[C@H]2[C@@H]3CCC4=C/C(=N/O)CC[C@@H]4[C@H]3CC[C@@]21CC`, the Potency result in [1] was “inactive”. Besides, the Potency in assay [3] was 8.09 µM (active).

For `CC(=O)Nc1ccc(CC(=O)O)cc1`, the Potency result in assay [1] and in [3] was “inactive” throughout.

On to `OCCOCCN1CCN(C2=Nc3ccccc3Sc3ccccc32)CC1`, for which the Potency entry in [1], in assay [3] and in assay [4] was “inactive” in each case.

Regarding `CCN(CC)CCOc1ccccc1C(=O)CCc1ccccc1`, the Potency result in [1], in [3] and in assay [4] was “inactive” throughout.

Take `COc1ccccc1N1CCN(CCCCNC(=O)c2ccc(-c3ccc(C(C)=O)cc3)cc2)CC1`: the Potency result in assay [1] and in [3] was “inactive” throughout.

Consider `CCOC(=O)c1ccc(N)cc1`, for which the Potency result in assay [1] and in [3] was “inactive” each time.

On to `CO[C@]12C[C@@H](COC(=O)c3cncc(Br)c3)CN(C)[C@@H]1Cc1cn(C)c3cccc2c13`, for which the Potency entry in assay [1], in assay [3] and in [4] was “inactive” throughout.

For `CN1CCC[C@@H]1CCO[C@](C)(c1ccccc1)c1ccc(Cl)cc1`, the Potency result in [1] and in assay [3] was “inactive” throughout.

With `CCOCCn1c(N2CCCN(C)CC2)nc2ccccc21`, the Potency result in assay [1] and in assay [3] was “inactive” throughout.

Consider `NC(=O)C1(N2CCCCC2)CCN(CCCC(=O)c2ccc(F)cc2)CC1`, for which the Potency result in assay [1], in assay [3] and in assay [4] was “inactive” throughout.

For `O=C(CCN1CCN2CCCC2C1)N1c2ccccc2Sc2ccc(Cl)cc21` (centres undefined), the Potency entry in assay [1], in assay [3] and in [4] was “inactive” each time.

These data come from PubChem BioAssay (NCATS).
